# Laboratory results reported in PubChem BioAssay (NCI).
# About 83,000 compounds went through this panel and 20% of them were active in at least one assay; those are over-represented in the sample as a whole.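 Single-concentration screen, 48 h exposure, 96-well plates. Endpoint: percent growth. Below 10 = active.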 A number with no mark means an inactive call. Activity calls are given as the source filed them.
# What was measured:
# Assay in all cases: NCI-60 one-dose screen, 48 h (100 = growth as untreated, 0 = no growth, -100 = all killed)
# Conditions in all cases: 10 µM unless noted
# BT-549 breast = tested on: BT-549 breast
# MDA-MB-435 melanoma = tested on: MDA-MB-435 melanoma
# SW-620 colon = tested on: SW-620 colon
# MCF7 breast = tested on: MCF7 breast
# HCT-116 colon = tested on: HCT-116 colon
# HCC-2998 colon = tested on: HCC-2998 colon
# KM12 colon = tested on: KM12 colon
SMILES,growth (BT-549 breast),growth (MDA-MB-435 melanoma),growth (SW-620 colon),growth (MCF7 breast),growth (HCT-116 colon),growth (HCC-2998 colon),growth (KM12 colon)
N=C(N)/N=C(\CCc1nc2ccccc2[nH]1)c1nc2ccccc2[nH]1,104%,109%,104%,86.3%,102%,100%,103%
COc1ccc2c3c(c(OCCCN(C)C)nc2c1)-c1ccc(Cl)cc1C3=O,92.5%,-7.72% (active),-78.7% (active),-82.3% (active),-90.9% (active),-95.2% (active),-32.2% (active)
c1ccc(N2CCN(c3nncc4ccccc34)CC2)nc1,104%,104%,104%,105%,103%,117%,104%
Cc1[nH]n(C(N)=S)c(=O)c1N=Nc1ccc(F)c(Cl)c1,143%,107%,111%,103%,95.5%,95.7%,90%
c1ccc(-c2nnc(Nc3nnc(-c4ccccc4)s3)s2)cc1,106%,106%,98%,67.6%,97.9%,108%,113%
Cc1cc2c(cc1C)Nc1sc(NC(=O)CN3CCN(C)CC3)nc1C(=O)N2,109%,111%,116%,97.5%,101%,101%,102%
O=C(Nc1cccc([N+](=O)[O-])c1)c1cccc(C(=O)Nc2cccc([N+](=O)[O-])c2)c1,-4.34% (active),83.1%,92.8%,68.3%,78.4%,88.2%,87.6%
CCCn1cnc2c1c(=O)n(CCCCC(C)=O)c(=O)n2C,103%,117%,97.7%,92.6%,96.8%,100%,114%
CC[N+](C)(CC)CCCC(C)Nc1ccnc2cc(Cl)ccc12 (stereo not given),117%,108%,106%,96.4%,110%,119%,102%
O=C(CSc1nnc(Nc2ccccc2)s1)NCCc1ccc(F)cc1,109%,101%,103%,109%,99.8%,99.3%,111%
Cc1c(C(N)=O)sc2c1c(=O)n(Cc1ccccc1)c1nnc(S(=O)(=O)CC(=O)Nc3ccc(Cl)cc3)n21,75.7%,46.2%,39.6%,73.5%,15%,26%,55%
COc1ccc2[nH]cc(/C=C3/C(=O)Nc4ccc(Cl)cc43)c2c1,40.9%,22.9%,53.7%,40.7%,13.5%,43.9%,3.07% (active)
CCC(C)CC(C)C(=O)c1c(O)ccn(OC)c1=O (stereo not given),78.1%,73.6%,61.8%,74.3%,47.6%,95.7%,102%
CC(=O)c1nc2ccccc2n1CCn1cc(CC(N)C(=O)O)c2ccccc21 (stereo not given),105%,101%,114%,75.3%,106%,102%,104%
C=C1c2c(C)nn(-c3ccc(C#CCOC4OC(CO)C(O)C(O)C4O)cc3)c2N(C)C23C[C@H]1C1(C)c4c(C)nn(-c5ccc(C#CCOC6OC(CO)C(O)C(O)C6O)cc5)c4N(C)C(C)(C[C@H]12)C3 (stereo not given in full),3.47% (active),0.0883% (active),11.6%,-0.735% (active),0.942% (active),-3.04% (active),-23.3% (active)
Fc1ccc(-c2nnc(/C=C/c3cn(-c4ccccc4)nc3-c3ccccc3)o2)cc1,86.6%,100%,86.6%,94%,57%,95%,102%
COC(=O)[C@]12CC[C@@H](C)[C@H](C)[C@@H]1C1=CC[C@@H]3[C@@]4(C)C[C@@H](OC(=O)c5ccco5)[C@H](O)[C@@](C)(CO)[C@@H]4[C@H](O)C[C@@]3(C)[C@]1(C)CC2,-68.1% (active),-86.7% (active),-81.4% (active),-73.7% (active),-63.3% (active),-89.1% (active),-85.8% (active)
CCC(O)C(C)(C)C (stereo not given),108%,105%,101%,113%,106%,106%,113%

SMILES,growth (BT-549 breast),growth (MDA-MB-435 melanoma),growth (SW-620 colon),growth (MCF7 breast),growth (HCT-116 colon),growth (HCC-2998 colon),growth (KM12 colon)
CN(C)CCCN1c2nc3ccccc3cc2Sc2cc3ccccc3nc21,-100% (active),-67% (active),-93.5% (active),-97.9% (active),-62.8% (active),-71.3% (active),-72.4% (active)
COC(=O)[C@]12CC[C@@H](C)[C@H](C)[C@@H]1C1=CC[C@@H]3[C@@]4(C)C=C(O)C(=O)[C@@]5(C)COC(=C54)C[C@@]3(C)[C@]1(C)CC2,-66.6% (active),-60.9% (active),-65.6% (active),-70.5% (active),-86.4% (active),-83.3% (active),-74.2% (active)
C=C1CC[C@@H]2[C@](C)(COC(C)=O)[C@H](OC(C)=O)CC[C@@]2(C)[C@@H]1CC(Nc1ccc(S(=O)(=O)Nc2cc(C)on2)cc1)C1=CCOC1=O (stereo not given in full),27.2%,35%,14.7%,12.3%,-1.13% (active),68.3%,30.5%
COc1ccc(/C=C/C(=O)Nc2cccnc2Nc2ccc(F)cc2)cc1,89.3%,94.4%,106%,88.3%,91.3%,106%,107%
CCOC(=O)C1=C(C)N2C(=NC3=C(CCC/C3=C\c3ccc(Cl)cc3)C2c2ccc(Cl)cc2)S1 (stereo not given),-44.5% (active),-14% (active),-59.8% (active),-43.7% (active),-100% (active),-100% (active),-73.3% (active)
CCOC(=O)c1c(C)c(C(=O)OCC)n(C)c1C,91.5%,101%,94.5%,127%,97.9%,110%,112%
O=C1CC(=O)N(c2ccccc2)O1,101%,104%,101%,115%,101%,105%,109%
O=C1Cc2cc(CCn3cncn3)c(Cl)cc2N1,68%,34.4%,54.2%,29%,79%,75.1%,36%
COc1ccc(-c2noc(N)c2-c2cc(OC)c3c(c2)OCO3)cc1,48%,-59.3% (active),17.5%,19.1%,20%,46%,23.9%
CSc1ccc2c(c1)N(CCC1CCCCN1C)c1ccccc1S2 (stereo not given),67.9%,42.6%,75.6%,5.18% (active),42.3%,34.4%,45%
O=C1NCN(c2ccccc2)C12CCN(CCCC(c1ccc(F)cc1)c1ccc(F)cc1)CC2,61.6%,47.7%,77%,37.8%,30.1%,15.9%,76.3%
Nc1nc(SCC2(CCl)COC2)c2[nH]cnc2n1,91.2%,107%,99.8%,86.4%,105%,97.7%,108%
Cc1nn(-c2ccccc2)c2nc(Cl)c(/C=C/C(=O)c3ccccc3)c(-c3ccccc3)c12,87.9%,103%,112%,96.1%,95.5%,103%,106%
COc1cccc2c1C(=O)c1c(O)c3c(c(O)c1C2=O)C[C@@](O)(/C(C)=N/NC(=O)c1cccc([N+](=O)[O-])c1)C[C@@H]3OC1CC(N)C(O)C(C)O1 (stereo not given in full),-14.9% (active),-34.3% (active),-43.5% (active),-8.97% (active),-53.8% (active),-58.2% (active),-39.2% (active)
COc1ccc2c(c1)nc(N)c1c3cc(C)c(C)cc3cn21,94.5%,-18% (active),41.9%,16.3%,49.6%,85.9%,46.8%
COc1cc2c(c(OC)c1OC)CCc1cnoc1-2,101%,103%,114%,104%,176%,90.1%,106%
COc1ccc2c(c1)C(=O)/C(=C/c1ccc([N+](=O)[O-])s1)O2,-52.9% (active),-70.4% (active),-69.7% (active),3% (active),-0.508% (active),-6.91% (active),-19.3% (active)
